Records with an inconclusive call do not appear. Where a call stands in place of a potency, no number is given. Values without a mark were called inactive. Activity calls are given as the source filed them. Calls follow the shape of the dose curve; as a rule, active = well fitted inhibition curve with a large enough effect; inconclusive = small, poorly fitted or top-dose-only effect; inactive = flat fitted curve, though single readings scatter.
target: Calcium and integrin-binding protein 1 (Homo sapiens) (UniProt Q99828); test: Primary qHTS for Identification of Calcium Integrin Binding Protein 1 (CIB1) Competitor (AID 1508620); conditions: CIB1-GST / FITC-alphaIIb peptide fluorescence polarization; series mostly up to 114 µM; also: top concentration of the series differs between compounds
Outline: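 Fluorescence polarization competition: GST-tagged CIB1 (1 uM final) preincubated with compound 15 min at room temperature, then FITC-labelled alphaIIb peptide (100 nM final) added. After 15 min at room temperature, polarization read at Ex 480/Em 540.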

Chain of Calcium and integrin-binding protein 1 (Homo sapiens) (Q99828 whole entry, looked up): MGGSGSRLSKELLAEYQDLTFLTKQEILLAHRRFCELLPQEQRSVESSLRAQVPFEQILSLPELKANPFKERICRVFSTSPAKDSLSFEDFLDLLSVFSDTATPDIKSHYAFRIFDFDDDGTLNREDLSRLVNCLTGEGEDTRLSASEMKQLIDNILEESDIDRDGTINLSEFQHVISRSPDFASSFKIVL

Structure (SMILES)	Potency	activity change, negative = inhibition
CC(C)/C=C1\NC(=O)C(C(C)C)n2c1nc1ccccc1c2=O (centres undefined)	inactive	
NS(=O)(=O)c1ccc(NC(=O)Nc2ccc(F)cc2)cc1	inactive	
O=C(N[C@H]1CCN(C(=O)c2cc(C(F)(F)F)cc(C(F)(F)F)c2)[C@H](Cc2ccc(Cl)cc2)C1)c1ccnc2ccccc12	inactive	
COc1cc(C(C)=O)c(OC)c2c1OC(C)(C)C=C2	inactive	
C[C@H](Nc1cc2c(-c3ccc4c(c3)OCO4)noc2cn1)c1ccccc1	inactive	
CC(C)c1ccc(-c2cc(=O)c3ccccc3o2)cc1	inactive	
CCn1c(=O)c(-c2ccc(-c3cncs3)cc2Cl)cc2cnc(Nc3ccc(N4CCN(C)CC4)cc3)nc21	inactive	
C=C1C(=O)O[C@@H]2C[C@]3(C)[C@@H](CCC(C)O)[C@@H]3C[C@H]12 (some centres undefined)	inactive	
C=C1C(=O)OC2/C=C(\C)CC3C=C(CC/C=C(\C)CCC12)C(=O)O3 (centres undefined)	inactive	
O=C(NO)c1cnc(N2CCN(S(=O)(=O)c3ccc4ccccc4c3)CC2)nc1	inactive	
Cc1ccc(CNc2ncnc3ccc(-c4ccc(CO)o4)cc23)o1	inactive	
O=C(NCCN1CCOCC1)c1cc2c(Oc3ccc(NC(=O)C4(C(=O)Nc5ccc(F)cc5)CC4)cc3)ccnc2[nH]1	inactive	
N#Cc1cccc(C(=O)Nc2cc(-c3ccccc3)nn2-c2ccccc2)c1	inactive	
Cc1ccnn1-c1ccc(C(=O)N2CCN(S(=O)(=O)c3ccc(Cl)c(C(F)(F)F)c3)CC2)cc1	inactive	
Cc1nc(N2CCN(C(=O)c3ccco3)CC2)c2c3c(sc2n1)CCCC3	inactive	
O=S(=O)(Cc1ccccc1)Nc1ccc(-c2ccc3c(cnn3-c3ccc(F)cc3)c2)c(C(F)(F)F)c1	inactive	
C[C@@H]1CC[C@]2(C(=O)O)CC[C@]3(C)C(=CCC4[C@@]5(C)CC[C@H](O)[C@](C)(C(=O)O)C5CC[C@]43C)C2[C@]1(C)O (some centres undefined)	inactive	
O=c1cc(OCc2ccc(F)cc2)ccn1-c1ccc(OCCN2CCCC2)cc1	inactive	
C=C1C(=O)O[C@@H]2C[C@H](C)C3=CC(=O)[C@H](O)[C@@]3(C)C[C@H]12	inactive	
CC(=O)O[C@@H]1CC2C(C)(C)C(=O)C=C[C@]2(C)C2CC[C@@]3(C)[C@H](c4ccoc4)OC(=O)[C@H]4O[C@]43[C@@]21C (some centres undefined)	inactive	

Structure (SMILES)	Potency	activity change, negative = inhibition
O=C(Nc1ccc(-c2ccnc(Nc3ccc(N4CCOCC4)cc3)n2)cc1)C1CCCN1 (centres undefined)	inactive	
CCN(CC)CCCS(=O)(=O)N[C@H](CCc1ccccc1)c1nc(Cc2ccc(Br)cc2)no1	inactive	
Cc1cc(-c2nc3cc(F)ccc3s2)ccc1NC(=O)[C@@H](N)CCCCN	inactive	
CCN1CCN(Cc2ccc(NC(=O)c3ccc(C)c(Oc4ncnc5[nH]c(C)cc45)c3)cc2C(F)(F)F)CC1	inactive	
O=[N+]([O-])c1ccc(Oc2ccc3c(c2)CCC(c2ccccc2)O3)nc1 (centres undefined)	inactive	
CC1(CO)CC2C(O)C3=C(CC(C)(O)C2C1)C(=O)OC3 (centres undefined)	inactive	
CC(C)=CCc1cc2c(cc1O)OC[C@H]1c3ccc(O)cc3O[C@@H]21	inactive	
NCC1CCN(c2nccc(-c3ccc4ccccc4c3)n2)CC1	inactive	
C=C1C(=O)O[C@@H]2C[C@@]3(C)CCCC(=C)[C@]3(O)C[C@H]12	inactive	
CC1OC(OC2C(O)COC(O[C@@H]3[C@@H](O)[C@@H](O)[C@H](OC4C(OC(=O)[C@]56CCC(C)(C)CC5C5=CCC7[C@@]8(C)C[C@H](O)[C@H](OC9OC(CO)C(O)C(O)C9O)[C@@](C)(CO)C8[C@H](O)C[C@@]7(C)[C@]5(C)CC6)OCC(O)C4O)O[C@H]3C)C2O)C(O)C(O)C1O (some centres undefined)		-1.65% [at 12.4 µM]
C=C1CC[C@@H]2[C@](C)(CO)[C@H](O)CC[C@@]2(C)[C@@H]1C/C=C1/C(=O)OCC1O (some centres undefined)	inactive	
COc1cc(O)cc(/C=C/c2cccc(O)c2)c1	inactive	
CC1(C)CC[C@]23CO[C@@]4(CCC5[C@@]6(C)CC[C@H](O[C@@H]7OC[C@H](O[C@@H]8O[C@H](CO)[C@@H](O)[C@H](O)[C@H]8O[C@@H]8OC[C@@H](O)[C@H](O)[C@H]8O)[C@H](O)[C@H]7O[C@@H]7O[C@H](CO)[C@@H](O)[C@H](O)[C@H]7O)[C@@](C)(CO)C6CC[C@@]5(C)[C@]4(C)C[C@H]2O)[C@@H]3C1 (some centres undefined)	inactive	
CC(=O)O[C@@H]1C2=C(O)C(=O)[C@](C)(OC(C)=O)C(=O)C2=CO[C@@]12O[C@@H](C)CC[C@H]2OC(C)=O	inactive	
O=C(O)c1cccc(-c2ccc(-c3cn(C(=O)N4CCCCC4Cc4ccccc4)nn3)cc2)c1 (centres undefined)	inactive	
O=C(NCc1ccc(OC(F)(F)F)cc1)C1c2c(F)cccc2C(=O)N1CCc1ccccn1 (centres undefined)	inactive	
Fc1ccc(-n2cc(CCCCN3CCC4(CC3)OCc3ccccc34)c3ccccc32)cc1	inactive	
CCC(CC)Nc1nc(C)c(-c2ccc(OC(F)(F)F)cc2OC)nc1OC	inactive	
CC(C)(O)c1ccn2c(-c3ccc(F)c(-c4ccc(F)cc4C#N)c3)cnc2c1F	inactive	

— PubChem BioAssay (NCATS)
